Data on 5 molecules can be found in PubChem BioAssay.

Active and inactive are the calls of the source. Unless noted, the rule behind the calls is not given here.

The nature of assay [1]: compounds binding Alexa647 anti-His antibody – biochemical, small-molecule microarray, 635 nm fluorescence, artefact control for SMM control protein annotation, primary screen (AID 1128).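 Note: score merges feature fluorescence with signal-to-noise for each printed compound spot.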 The settings on record: higher = more signal.
For assay [2], the system named is Human papillomavirus type 1a E7 protein (residues 1-88). Briefly: HPV1a E7 small-molecule binders, primary screen, biochemical, small-molecule microarray, residues 1-88, 635 nm (AID 1129). The settings on record: small-molecule microarray binding, fluorescence 635 nm; higher = more signal.
Assay [3] concerns the target Focal adhesion kinase 1 (Homo sapiens) (UniProt Q05397). Briefly: PTK2 protein binding on printed compound slides – biochemical, small-molecule microarray, 635/667 nm fluorescence, BSA, DTT, primary screen (AID 1130).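 Note: composite of spot emission at 667 nm and signal to noise over triplicate slides.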 The conditions noted are these: 635 nm fluorescence, higher = more signal.
The test system of assay [4] is Fibrinogen (Alexa647-labelled). Briefly: Alexa647-fibrinogen binding to printed small molecules – biochemical, small-molecule microarray, 635/667 nm fluorescence, artefact control for SMM control-protein annotation, profiling panel (AID 1131).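 Note: z-score merges 667 nm fluorescence with per-spot signal-to-noise over triplicate slides.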 The settings on record: fibrinogen-A647 binding fluorescence, higher = more signal.
Assay [5] deals with Follistatin (Homo sapiens) (UniProt P19883). Briefly: FST protein binding to printed compounds – biochemical, small-molecule microarray, 635/667 nm fluorescence, primary screen (AID 1132). The settings on record: 635 nm fluorescence, higher = more signal.
Follistatin (Homo sapiens), sequence (P19883 whole entry, looked up): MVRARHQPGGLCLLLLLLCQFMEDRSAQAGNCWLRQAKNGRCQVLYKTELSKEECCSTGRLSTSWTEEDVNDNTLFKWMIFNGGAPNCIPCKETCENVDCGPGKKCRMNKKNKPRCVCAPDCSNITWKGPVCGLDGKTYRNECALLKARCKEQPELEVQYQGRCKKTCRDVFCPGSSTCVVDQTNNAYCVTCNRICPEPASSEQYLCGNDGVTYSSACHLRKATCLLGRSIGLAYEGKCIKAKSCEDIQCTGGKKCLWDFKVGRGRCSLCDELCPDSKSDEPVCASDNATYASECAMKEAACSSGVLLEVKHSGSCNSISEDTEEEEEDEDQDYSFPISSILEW
Assay [6] concerns the target Fibroblast growth factor 2 (Homo sapiens) (UniProt P09038). Briefly: basic fibroblast growth factor binding to printed compounds – biochemical, small-molecule microarray, 635/667 nm fluorescence, primary screen (AID 1133). The conditions noted are these: FGF2, fluorescence 635/667, higher = more signal.
Assay [7] is described as follows: JC-1 mitochondrial potential readout, lung cancer cells – cell-based, A549, JC-1 fluorescence, basal, 24 h, 100 nL, profiling panel (AID 1138).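 Note: A549 lung adenocarcinoma cells under basal conditions with no added stimulus; test concentration not given here.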 The conditions noted are these: higher = more signal.
Assay [8] relates to Lefty1. Briefly: Lefty1 protein binding to printed compounds – biochemical, small-molecule microarray, 635/667 nm fluorescence, primary screen (AID 1139). The settings on record: fluorescence 635/667, higher = more signal.
The test system of assay [9] is wheat germ agglutinin (Triticum aestivum), Alexa647-labelled. The assay can be described thus: Alexa647-WGA lectin binding to printed small molecules – biochemical, small-molecule microarray, 635/667 nm fluorescence, artefact control for SMM control-protein annotation, profiling panel (AID 1140).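 Note: score merges 667 nm feature emission with signal to noise over triplicate slides.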 The settings on record: WGA-A647 binding, 635 nm fluorescence, higher = more signal.

Assay [10] has as its target Luciferin 4-monooxygenase (Photinus pyralis) (UniProt P08659). The assay can be described thus: inhibition of purified Photinus pyralis luciferase – biochemical, luminescence, purified enzyme, 2006 set, primary screen (AID 1141).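 Note: cell-free assay with purified firefly luciferase at 100 ng per well in PBS; test concentration not given here.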 The settings on record: purified firefly luciferase, SteadyGlo luminescence, 30 min; higher = more signal, called active from +8 up or from −8 down.

Assay [11] deals with Wnt5a (protein binding on small-molecule microarray). Briefly: small molecules binding Wnt5a protein – biophysical, small-molecule microarray, 635/667 nm fluorescence, primary screen (AID 1142).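 Note: fluorescence read at 667 nm with signal to noise per printed feature.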 The conditions noted are these: 635 nm fluorescence, higher = more signal.
The nature of assay [12]: ATP-based viability of Huh7 replicon cells – cell-based, CellTiter-Glo luminescence, basal, 48 h, cytotoxicity control for HCV replication inhibitor project, primary screen (AID 1143).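 Note: Huh7 hepatoma cells carrying a hepatitis C replication reporter with no stimulus; test concentration not given here.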 The settings on record: higher = more signal, called active from +8 up or from −8 down. (In antiviral work, replicon cells carry a viral genome segment that copies itself.)
Assay [13] is described as follows: Pseudomonas biofilm growth suppression – PAO1 strain, BacTiter-Glo luminescence, LB-PBS, primary screen (AID 1144). The settings on record: P. aeruginosa PAO1 biofilm, 12 h, higher = more signal.
Assay [14] is described as follows: basal CRE-LacZ reporter activity in PC12 – cell-based, unstimulated, primary screen (AID 1145). The settings on record: no forskolin, luminescence, 4.5 h, higher = more signal, called active from +8 up or from −8 down.
Assay [15] is described as follows: forskolin-driven CRE-LacZ activity in PC12 – cell-based, CRE-LacZ reporter, forskolin-stimulated, primary screen (AID 1146).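 Note: PC12 cells with 6xCRE LacZ reporter stimulated by forskolin 10 µM; beta-galactosidase reporter signal reflecting CREB driven transcription.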 The conditions noted are these: luminescence, 4.5 h, higher = more signal, called active from +8 up or from −8 down.
Assay [16] deals with Streptavidin (Streptomyces avidinii) (UniProt P22629). Briefly: compounds binding control protein streptavidin – biophysical, small-molecule microarray, 635/667 nm fluorescence, artefact control for SMM compound annotation, primary screen (AID 1147).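 Note: signal reflects streptavidin binding to arrayed compounds as a control protein.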 The settings on record: higher = more signal.
Streptavidin (Streptomyces avidinii), sequence (P22629 whole entry, looked up): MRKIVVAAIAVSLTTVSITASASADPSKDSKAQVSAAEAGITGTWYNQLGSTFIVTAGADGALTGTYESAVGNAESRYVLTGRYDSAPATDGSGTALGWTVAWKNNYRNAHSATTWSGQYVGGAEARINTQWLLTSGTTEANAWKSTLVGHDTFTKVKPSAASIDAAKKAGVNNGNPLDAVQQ
Assay [17] is described as follows: probe aInhba binding on compound microarray – biochemical, small-molecule microarray, 635/667 nm fluorescence, primary screen (AID 1148).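 Note: score merges 667nm spot fluorescence with signal-to-noise for antibody binding to printed compounds.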 The settings on record: higher = more signal.
The target in assay [18] is Torsin-1A (Homo sapiens) (UniProt O14656). The assay can be described thus: TOR1A wild-type binding on microarray – cell lysate, small-molecule microarray, lysate, 635/667 nm, primary screen (AID 1149). The conditions noted are these: COS7 hTOR1A-WT lysate, 635 nm fluorescence, higher = more signal.
Torsin-1A (Homo sapiens), sequence (O14656 whole entry, looked up): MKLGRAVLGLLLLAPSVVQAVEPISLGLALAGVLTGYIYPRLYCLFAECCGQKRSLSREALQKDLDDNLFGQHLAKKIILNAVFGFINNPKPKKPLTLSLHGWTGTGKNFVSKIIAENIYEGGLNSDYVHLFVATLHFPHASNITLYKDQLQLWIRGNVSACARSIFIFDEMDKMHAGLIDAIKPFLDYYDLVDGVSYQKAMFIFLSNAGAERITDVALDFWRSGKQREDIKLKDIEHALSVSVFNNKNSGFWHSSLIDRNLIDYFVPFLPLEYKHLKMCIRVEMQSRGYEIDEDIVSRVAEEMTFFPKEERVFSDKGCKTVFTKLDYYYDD
Assay [19] shares this target. The assay can be described thus: torsin A mutant lysate binding on microarrays – cell lysate, small-molecule microarray, COS7 lysate, 635/667 nm fluorescence, primary screen (AID 1150).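 Note: score pools 667 nm emission and signal to noise measuring lysate protein binding.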 The settings on record: COS7 hTOR1A mutant lysate, 635 nm fluorescence, higher = more signal.
The subject of assay [20] is Sonic hedgehog protein (Shh). Briefly: Sonic hedgehog microarray binding compounds – biochemical, small-molecule microarray, 635/667 nm fluorescence, primary screen (AID 1151).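 Note: Shh protein binding to compounds spotted on small-molecule microarray slides; score combines spot fluorescence intensity with signal-to-noise across triplicate slides.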 The settings on record: 635 nm fluorescence, higher = more signal.

Fibroblast growth factor 2 (Homo sapiens), sequence (P09038 whole entry, looked up): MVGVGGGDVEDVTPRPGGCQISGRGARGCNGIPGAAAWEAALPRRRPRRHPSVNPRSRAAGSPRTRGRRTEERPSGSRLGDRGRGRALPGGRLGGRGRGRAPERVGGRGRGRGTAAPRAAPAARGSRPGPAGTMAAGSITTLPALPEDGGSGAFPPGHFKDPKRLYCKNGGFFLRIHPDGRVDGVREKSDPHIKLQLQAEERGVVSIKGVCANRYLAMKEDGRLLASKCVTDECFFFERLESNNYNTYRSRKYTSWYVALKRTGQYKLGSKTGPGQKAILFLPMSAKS
Focal adhesion kinase 1 (Homo sapiens), sequence (Q05397 whole entry, looked up): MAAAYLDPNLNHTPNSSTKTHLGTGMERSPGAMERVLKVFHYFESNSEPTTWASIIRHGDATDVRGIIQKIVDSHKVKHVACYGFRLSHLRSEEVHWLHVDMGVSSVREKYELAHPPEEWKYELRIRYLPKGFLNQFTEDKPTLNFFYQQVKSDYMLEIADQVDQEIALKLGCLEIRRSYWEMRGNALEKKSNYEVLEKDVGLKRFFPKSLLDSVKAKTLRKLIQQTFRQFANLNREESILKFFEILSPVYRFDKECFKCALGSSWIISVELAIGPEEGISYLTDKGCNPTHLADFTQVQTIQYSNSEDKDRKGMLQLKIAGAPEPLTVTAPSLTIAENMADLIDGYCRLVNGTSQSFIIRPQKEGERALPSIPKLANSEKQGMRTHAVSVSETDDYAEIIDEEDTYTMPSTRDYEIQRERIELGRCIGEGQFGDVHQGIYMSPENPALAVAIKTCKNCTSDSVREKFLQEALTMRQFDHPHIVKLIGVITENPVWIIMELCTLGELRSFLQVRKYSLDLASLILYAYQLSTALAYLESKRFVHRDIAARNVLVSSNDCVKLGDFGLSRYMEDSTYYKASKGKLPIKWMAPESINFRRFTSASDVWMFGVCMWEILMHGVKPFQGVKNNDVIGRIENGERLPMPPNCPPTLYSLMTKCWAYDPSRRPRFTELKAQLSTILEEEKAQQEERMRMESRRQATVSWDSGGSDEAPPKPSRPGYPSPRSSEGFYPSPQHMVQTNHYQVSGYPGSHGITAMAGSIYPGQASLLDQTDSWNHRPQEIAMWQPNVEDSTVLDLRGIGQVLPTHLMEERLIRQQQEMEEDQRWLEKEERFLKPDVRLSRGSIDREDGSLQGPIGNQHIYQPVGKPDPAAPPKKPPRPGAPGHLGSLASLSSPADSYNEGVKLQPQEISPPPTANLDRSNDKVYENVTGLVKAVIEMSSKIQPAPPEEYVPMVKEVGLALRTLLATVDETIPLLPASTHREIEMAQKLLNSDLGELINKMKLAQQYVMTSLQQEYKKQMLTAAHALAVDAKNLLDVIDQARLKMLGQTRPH
Luciferin 4-monooxygenase (Photinus pyralis), sequence (P08659 whole entry, looked up): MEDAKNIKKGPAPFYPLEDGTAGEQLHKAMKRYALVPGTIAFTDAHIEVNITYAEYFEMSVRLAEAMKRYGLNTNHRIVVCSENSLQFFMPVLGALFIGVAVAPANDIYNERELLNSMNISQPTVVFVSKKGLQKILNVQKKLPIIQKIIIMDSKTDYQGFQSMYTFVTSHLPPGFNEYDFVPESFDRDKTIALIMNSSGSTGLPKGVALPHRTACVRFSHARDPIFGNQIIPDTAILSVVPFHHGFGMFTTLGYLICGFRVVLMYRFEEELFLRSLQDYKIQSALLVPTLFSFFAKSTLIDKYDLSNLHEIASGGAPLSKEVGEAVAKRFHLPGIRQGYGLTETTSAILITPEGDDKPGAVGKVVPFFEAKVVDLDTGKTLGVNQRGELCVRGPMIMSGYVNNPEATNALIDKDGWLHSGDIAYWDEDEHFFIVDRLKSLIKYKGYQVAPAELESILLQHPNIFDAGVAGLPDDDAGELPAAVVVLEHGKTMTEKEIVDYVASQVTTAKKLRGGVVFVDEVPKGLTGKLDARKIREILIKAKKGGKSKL

With `O[C@@H](Cc1ccccc1)[C@@H](/C=C/C1CC1)N(CC#Cc1ccccc1)Cc1cccc(Cl)c1`, the composite z-score in [1] was -0.156; in assay [2] it was -0.429; in assay [3] it was -0.0816; in assay [4], -0.6; in assay [5], -1.19; in assay [6] it was -1.43. Also, the composite z-score in [8] is -0.954; in assay [9], 0.197; in assay [11] it was -0.501; in assay [16], -0.679; in assay [17], -0.302; in assay [18] it was -0.662. Besides, the composite z-score in assay [19] is -0.976; in assay [20], -1.03. Further, the z-score was 0.513 in assay [7]; 0.466 (inactive) in [10]; -1.09 (inactive) in assay [12]; -0.94 (inactive) in assay [13]; 2.04 (inactive) in assay [14]; -0.295 (inactive) in assay [15].

Take `C=CCOC(=O)[C@H]1[C@@H]2C(=O)O[C@@H](c3ccccc3)[C@@H](c3ccccc3)N2[C@@H](c2ccc(OCCOC(=O)[C@H]3C[C@H]4C(=O)N[C@@H](CCCCNC(C)=O)C(=O)N4[C@H]3c3ccc(O)cc3)cc2)[C@]12C(=O)Nc1ccccc12`: the composite z-score turned out to be 2.7 in assay [1]; 1.12 in assay [2]; 0.765 in assay [3]; 0.732 in assay [4]; 1.4 in [5]; 1.63 in assay [6]. For the same molecule, the composite z-score is 1.1 in assay [8]; 0.538 in assay [9]; 0.228 in assay [11]; -0.292 in assay [16]; -0.146 in assay [17]; 0.757 in [18]. The results for the composite z-score in assay [19] and in assay [20] were 0.835 and 1.75, respectively. Also, the z-score was -1.16 in assay [7]; -2.37 (inactive) in assay [10]; -1.59 (inactive) in [12]; -1.57 (inactive) in [13]; 0.147 (inactive) in assay [14]; -0.542 (inactive) in assay [15].

Consider `COC(=O)c1ccc([C@H](NC(=O)c2ccco2)[C@]2(C)C[C@H]2C2CCCCC2)cc1`, for which the composite z-score was -0.162 in [1]; -0.678 in assay [2]; -0.59 in assay [3]; -0.293 in assay [4]; -0.633 in assay [5]; -1.11 in [6]. Further, the composite z-score in [8] is -1.58; in assay [9] it was 0.638; in [11] it was 0.0108; in assay [16], 0.689; in [17] it was 0.0659; in assay [18], -2.21. Further, the results for the composite z-score in assay [19] and in [20] were -0.568 and -1.21, respectively. In addition, the z-score in assay [7] is -0.573; in assay [10], 1.34 (inactive); in assay [12] it was -2.84 (inactive); in [13] it was -0.635 (inactive); in assay [14], -0.368 (inactive); in [15] it was 0.898 (inactive).

Turning to `CC(C)N1C(=O)c2ccccc2[C@@H](C(=O)NC2CC2)[C@@H]1c1ccc(CO)cc1`, the composite z-score in assay [1] is 1.89; in assay [2] it was 0.934; in assay [3], -0.361; in assay [4] it was 0.868; in assay [5] it was 1.04; in assay [6] it was 1.08. In addition, the composite z-score in assay [8] is 0.147; in [9], 0.22; in assay [11], 0.302; in assay [16] it was 0.381; in [17], -0.0059; in assay [18], 0.775. In addition, the composite z-score in [19] was determined as 0.852; in assay [20], 0.531. Besides, the z-score in [7] is 1.04; in assay [10], -0.161 (inactive); in [12], -0.264 (inactive); in assay [13], -0.226 (inactive); in [14] it was 0.001 (inactive); in assay [15], -0.3 (inactive).

On to `CCCC[C@@H]1C[C@H]1[C@@H](NC(=O)c1ccccc1)c1ccc(C(F)(F)F)cc1`, for which the composite z-score in assay [1] is 0.581; in assay [2], -0.551; in assay [3], -0.0796; in assay [4] it was -2.43; in assay [5], -1; in assay [6], -1.19. In addition, the composite z-score in assay [8] is -0.549; in assay [9], -0.331; in [11] it was -0.547; in assay [16], 0.056; in assay [17] it was -0.143; in assay [18] it was -1.15. In addition, the composite z-score in [19] is -0.349; in [20], -1.85. Besides, the z-score in assay [7] is -0.0527; in assay [10], 0.286 (inactive); in assay [12], 0.085 (inactive); in assay [13], 0.401 (inactive); in [14], -0.572 (inactive); in [15] it was 0.24 (inactive).
